The record followed here is article PMC5540273 (PLoS ONE, 2017).

Common to all, as to details: concentration: 1 μM,replicates: in singlicate; n = 1
Assay [1] deals with T1, ERK1.
T1 construct: gene MAPK3

Assay [2] concerns T2, ERK2.
T2 construct: gene MAPK1

Assay [3] concerns T3, ERK3.
T3 construct: gene MAPK6

Assay [4] relates to T4, ERK4.
T4 construct: gene MAPK4

In assay [5] the test system is T5, ERK5.
T5 construct: gene MAPK7

Assay [6] relates to T6, ERK8.
T6 construct: gene MAPK15

Assay [7] has as its system ERN1.
Assay [8] relates to T7, FAK.
T7 construct: gene PTK2

Assay [9] deals with FER.
Assay [10] concerns FES.
For assay [11], the system named is FGFR1.
The subject of assay [12] is FGFR2.
Assay [13] relates to FGFR3.
Assay [14] concerns FGFR4.
Assay [15] deals with FGR.
Assay [16] has as its system FLT1.
Assay [17] deals with FLT3-autoinhibited.
Assay [18] concerns FLT3.
In assay [19] the test system is FLT4.
For assay [20], the system named is FRK.
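Also: KINOMEscan kinase panel screen.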

As to `COC(=O)c1cccc(NC(=O)NC2CCN(c3ccnc(Nc4cc(OC)c(OC)c(OC)c4)n3)C2)c1` (centres unmarked) [GSK1379767], the “%Inh” value in assay [1] is given as 0%; in [2], 0%; in assay [3], 19%; in assay [4], 0%; in [5], 0%; in assay [6], 0%. Also, the “%Inh” value in assay [7] was found to be 4%; in assay [8], 0%; in assay [9], 17%; in assay [10], 15%; in [11] it was 0%; in assay [12], 0%. Further, the “%Inh” value in assay [13] was determined as 32%; in [14], 0%; in assay [15] it was 25%; in assay [16], 13%; in assay [17] it was 4%; in assay [18] it was 33%. In addition, the “%Inh” value was determined as 14% in assay [19] and 17% in assay [20].

For the compound `COC(=O)c1cccc(NC(=O)NC2CCN(c3ccnc(NCc4ccc(F)cc4)n3)CC2)c1` [GSK1379860], the “%Inh” value in assay [1] was 0%; in [2] it was 14%; in [3] it was 14%; in [4], 0%; in assay [5], 22%; in [6], 35%. Besides, the “%Inh” value in assay [7] came out at 0%; in assay [8] it was 0%; in [9], 10%; in [10], 1%; in [11] it was 3%; in [12], 27%. The “%Inh” value in [13] is listed as 11%; in assay [14] it was 0%; in assay [15], 11%; in assay [16] it was 42%; in assay [17], 24%; in assay [18], 0%. Further, the figures for the “%Inh” value in assay [19] and in [20] were 38% and 16%, respectively.

Take `CC(=O)c1c(-c2ccncc2)[nH]c(-c2ccncc2)c1C` [GW493036]: the “%Inh” value was 3% in assay [1]; 0% in [2]; 0% in assay [3]; 0% in assay [4]; 0% in assay [5]; 96.5% in assay [6]. The “%Inh” value in [7] worked out at 0%; in assay [8], 0%; in [9], 2%; in assay [10], 0%; in [11], 0%; in assay [12] it was 0%. Besides, the “%Inh” value is recorded as 0% in [13]; 9% in assay [14]; 27% in assay [15]; 10% in assay [16]; 0% in [17]; 0% in [18]. The “%Inh” value in [19] and in assay [20] was 0% throughout.

For the compound `COc1cccc(OC)c1C(=O)Nc1cccc(-c2nn3ccccc3c2-c2ccnc(Nc3cccc(F)c3)n2)c1` [GSK361065], the “%Inh” value is 1% in assay [1]; 6% in assay [2]; 1% in assay [3]; 9% in [4]; 2% in assay [5]; 3% in assay [6]. For the same compound, the “%Inh” value worked out at 10% in assay [7]; 1% in [8]; 24% in assay [9]; 20% in assay [10]; 11% in assay [11]; 0% in assay [12]. Moreover, the “%Inh” value is given as 0% in [13]; 0% in assay [14]; 23% in [15]; 32% in assay [16]; 0% in assay [17]; 49% in assay [18]. The “%Inh” value in assay [19] is reported as 27%; in [20] it was 16%.

On to `COc1cccc(CNC(=O)NC2CCN(c3ccnc(Nc4cc(OC)c(OC)c(OC)c4)n3)C2)c1` (centres unmarked) [GSK1379765], for which the “%Inh” value in assay [1] came to 0%; in assay [2], 0%; in assay [3], 33%; in assay [4], 0%; in assay [5], 0%; in [6] it was 0%. For the same compound, the “%Inh” value in assay [7] is 3%; in assay [8] it was 0%; in [9], 26%; in assay [10] it was 0%; in [11], 0%; in [12] it was 49%. Further, the “%Inh” value in assay [13] is 23%; in assay [14], 2%; in assay [15] it was 18%; in [16], 26%; in assay [17], 14%; in [18] it was 47%. The “%Inh” value in [19] amounted to 23%; in assay [20], 21%.

For the compound `CC(C)c1nc(-c2cccc(NS(=O)(=O)c3ccccc3)c2)c(-c2ccnc(Nc3ccc4c(c3)CN(C)CC4)n2)s1` [GSK1649598], the “%Inh” value in assay [1] amounted to 0%; in assay [2] it was 0%; in [3], 0%; in assay [4] it was 43%; in [5], 11%; in assay [6] it was 0%. The “%Inh” value in assay [7] was 63%; in [8], 0%; in assay [9] it was 23%; in [10], 0%; in assay [11], 68%; in assay [12] it was 6%. Moreover, the “%Inh” value in assay [13] amounted to 35%; in [14], 0%; in [15] it was 97.4%; in [16] it was 98.2%; in assay [17] it was 40%; in assay [18], 90.3%. Further, the figures for the “%Inh” value in [19] and in [20] were 99.6% and 98.2%, respectively.

Consider `CC(=O)Nc1nc2cnc(Nc3cc(NC(=O)c4cccc(CC(C)(C)C#N)c4)ccc3C)nc2s1`, for which the “%Inh” value is 1% in [1]; 15% in [2]; 0% in assay [3]; 4% in [4]; 9% in [5]; 53% in [6]. The “%Inh” value turned out to be 0% in assay [7]; 8% in [8]; 0% in [9]; 0% in assay [10]; 0% in assay [11]; 1% in assay [12]. Also, the “%Inh” value in assay [13] was found to be 4%; in [14], 0%; in assay [15] it was 24%; in [16], 3%; in [17], 0%; in [18], 8%. Besides, the “%Inh” value turned out to be 73% in assay [19] and 83% in assay [20].

As to `Cc1ccc(C(=O)Nc2ccc(Oc3ccc4nc(NC(=O)C5CC5)cn4c3)c(F)c2)c(=O)n1-c1ccccc1`, the “%Inh” value in assay [1] is 0%; in assay [2], 0%; in assay [3], 0%; in assay [4], 0%; in [5] it was 0%; in assay [6] it was 34%. The “%Inh” value is given as 0% in [7]; 3% in [8]; 75% in [9]; 48% in assay [10]; 0% in assay [11]; 23% in assay [12]. The “%Inh” value in [13] turned out to be 11%; in assay [14] it was 1%; in [15], 91%; in [16], 67%; in assay [17] it was 62%; in assay [18], 98.5%. The “%Inh” value amounted to 100% in [19] and 64% in [20].

Consider `CCOC(=O)N1CCC(n2cnc(-c3ccc(F)cc3)c2-c2ccnc(N)n2)CC1` [SB-219952], for which the “%Inh” value is on record as 0% in [1]; 0% in assay [2]; 0% in assay [3]; 8% in assay [4]; 0% in assay [5]; 0% in assay [6]. Moreover, the “%Inh” value came to 19% in [7]; 0% in assay [8]; 20% in assay [9]; 0% in assay [10]; 0% in assay [11]; 12% in assay [12]. Also, the “%Inh” value is recorded as 12% in assay [13]; 0% in [14]; 0% in assay [15]; 33% in assay [16]; 14% in [17]; 24% in assay [18]. In addition, the “%Inh” value in assay [19] stood at 0%; in assay [20], 2%.

Turning to `C[C@@H](Oc1cc(-n2cnc3cc(-c4ccncc4)ccc32)sc1C(N)=O)c1ccccc1Cl` [GSK479719], the “%Inh” value was 0% in [1]; 0% in [2]; 0% in assay [3]; 0% in assay [4]; 0% in [5]; 85% in [6]. Also, the “%Inh” value was found to be 16% in assay [7]; 0% in assay [8]; 13% in assay [9]; 18% in [10]; 46% in assay [11]; 57% in assay [12]. Also, the “%Inh” value in [13] amounted to 71%; in assay [14], 34%; in [15], 40%; in assay [16], 54%; in [17] it was 24%; in [18] it was 97.3%. The “%Inh” value in [19] was 97.1%; in [20], 15%.
